Compound activity from PubChem BioAssay.
Hits are enriched below; roughly 1.5% of the tested compounds scored in any of these assays.
Sa ugtP lethal: kills S. aureus RN4220 lacking UgtP; actives 0.54% (n = 330,000); growth inhibition, % (concentration not given with the values); S. aureus RN4220 ugtP deletion, OD600 growth, 16 h; in the data active = growth inhibition above about 68%;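 also: plate controls were untreated wells for no effect and antibiotic for full effect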
Sa RN4220 lethal: kills Staphylococcus aureus RN4220; S. aureus RN4220 growth, OD600, 16 h; inhibition, % (concentration not given with the values); actives 0.33% (n = 330,000); AID 1259311; in the data active = inhibition above about 85%;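 also: plate controls were untreated cells for no effect and reference antibiotic for full effect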
SSB-PriA inh: K. pneumoniae PriA-SSBct interaction inhibition. AlphaScreen SSBct-PriA binding, biotinylated peptide. inhibition, % at 33 µM. actives 0.6% (n = 430,000); in the data active = inhibition mostly above about 37%, no sharp cut-off; inactive = mostly below about 20%;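 also: plate controls were negative control peptide for no effect and reference peptide for full effect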
DUSP3 inh: DUSP3 (human) phosphatase inhibition; P51452; recombinant VHR phosphatase, pNPP absorbance; inhibition, % at 13.3 µM; actives 0.52% (n = 290,000); in the data active = inhibition above about 50%
Target sequence (P51452 whole entry, looked up): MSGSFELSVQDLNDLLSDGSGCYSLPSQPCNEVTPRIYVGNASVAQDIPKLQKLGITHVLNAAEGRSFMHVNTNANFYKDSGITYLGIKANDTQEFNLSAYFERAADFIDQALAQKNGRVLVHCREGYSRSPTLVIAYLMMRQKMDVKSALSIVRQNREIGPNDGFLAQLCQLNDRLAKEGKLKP
CCHFV vOTU inh: blocks the CCHF virus ovarian tumor domain protease; CCHFV vOTU protease, Pep-AMC fluorescence; inhibition, % at 11.5 µM; actives 0.55% (n = 370,000); AID 651958; in the data active = inhibition above about 30%; also: 0% = vehicle wells with enzyme and 100% = no enzyme wells
* marks the source's active call; other numbers are inactive results; ! = a repeat was not active.

For O=C(NCc1nnc(SCC(=O)N2CCOCC2)o1)c1ccccc1 the results were SSB-PriA inh 56* and CCHFV vOTU inh 7.
Screening O=[N+]([O-])c1cc(C=NNC(=S)Nc2ccccc2Cl)ccc1Cl returned SSB-PriA inh 12.
COc1ccc(NC(=O)/C(Cl)=C(/Cl)S(=O)Cc2ccccc2)cn1 (centres undefined) was read as Sa ugtP lethal 88*, Sa RN4220 lethal 51, SSB-PriA inh -4, DUSP3 inh -41 and CCHFV vOTU inh 4.
Screening Cc1csc(CN(C)C(=O)C2CCC(=O)N(CCN(C)C)C2)n1 (centres undefined) returned Sa ugtP lethal 2, Sa RN4220 lethal 4, SSB-PriA inh 3, DUSP3 inh 60* and CCHFV vOTU inh 10.
For CC(=O)c1ccc(OCc2cc(C(=O)N3CCC[C@H]3CO)no2)cc1 the results were Sa ugtP lethal 5, Sa RN4220 lethal 2, SSB-PriA inh -12, DUSP3 inh 60* and CCHFV vOTU inh -7.
Screening NS(=O)(=O)c1ccc(CNC(=O)NC2(c3ccccc3)CC2)cc1 returned Sa ugtP lethal 9, Sa RN4220 lethal 3, SSB-PriA inh -17, DUSP3 inh 50* and CCHFV vOTU inh -2.
For CCn1cc(C(=O)O)c(=O)c2cc(F)c(N3CCN(C(=S)NC(=O)c4ccccc4F)CC3)cc21 the results were Sa ugtP lethal 99*, Sa RN4220 lethal 99*, SSB-PriA inh -20, DUSP3 inh -4 and CCHFV vOTU inh -3.
Screening CCOC(=O)C1CCN(C(=O)c2cn(C)c3c(=O)n(Cc4ccccc4)c(=O)[nH]c23)CC1 returned SSB-PriA inh 10.
CCOc1cccc2sc(N(Cc3cccnc3)C(=O)c3cc(C)oc3C)nc12 was read as SSB-PriA inh -22.
O=C(O)c1ccc(CSc2ncnc3c2cnn3Cc2ccccc2)cc1 was read as Sa ugtP lethal 9, Sa RN4220 lethal 10, SSB-PriA inh -2, DUSP3 inh 34 and CCHFV vOTU inh -9.
Screening Cc1ccc(-c2nc3c(Cl)cc(Cl)cc3c(=O)n2O)cc1 returned Sa ugtP lethal 99*, Sa RN4220 lethal 99*, SSB-PriA inh 5, DUSP3 inh 7 and CCHFV vOTU inh 5.
CCCN1CCCc2cc(CCNC(=O)c3ccc(F)c(F)c3)ccc21 was read as SSB-PriA inh 45.
`O=C(Cn1cnc(-c2ccccc2)cc1=O)c1ccccc1` gave SSB-PriA inh 3.
Screening Nc1c2c(nn1CC(=O)NCc1ccco1)CSC2 returned SSB-PriA inh -8.
Screening Oc1cccc2ccc(Nc3ccccn3)nc12 returned Sa ugtP lethal 29, Sa RN4220 lethal 20, SSB-PriA inh 103*, DUSP3 inh 2 and CCHFV vOTU inh -3.
For CC1c2cccc(O)c2C(O)=C2C(=O)[C@]3(O)C(O)=C(C(N)=O)C(=O)C(N(C)C)C3C(O)C21 (some centres undefined) the results were Sa ugtP lethal 99* and Sa RN4220 lethal 100*.
Screening Nc1nnnn1CC(=O)NN=Cc1cc([N+](=O)[O-])ccc1O returned Sa ugtP lethal 81, Sa RN4220 lethal 93* and SSB-PriA inh 66.
For CC(C)c1cnc2c(c1SCc1ccc(Cl)cc1Cl)c(=O)n(C)c(=O)n2C the results were SSB-PriA inh -9.
Screening O=C(Nc1nc(-c2ccccn2)cs1)c1cc(-c2ccco2)[nH]n1 returned SSB-PriA inh 66*.
CCC(=O)N1CCN(c2cc(N3CCCC3)c(F)cc2[N+](=O)[O-])CC1 was read as Sa ugtP lethal -3, Sa RN4220 lethal -1, SSB-PriA inh -2 and CCHFV vOTU inh 10.
`COc1ccc(C2CC(=O)N(CC(=O)NC3CCCCC3)c3ccccc3S2(=O)=O)cc1OC` (centres undefined) gave SSB-PriA inh 10.
`COc1cccc(CN(C)C(=O)c2ccc(COc3ccc(Cl)cc3)cc2)c1OC` gave Sa ugtP lethal -3, Sa RN4220 lethal 3, SSB-PriA inh -40, DUSP3 inh 58* and CCHFV vOTU inh 1.
`CCN(CC)CCCNC(=O)c1cc(-c2ccccc2)c(N2CCCCC2)s1` gave Sa ugtP lethal 88*, Sa RN4220 lethal 4, SSB-PriA inh -3, DUSP3 inh -24 and CCHFV vOTU inh -9.
For CCOC(=O)CCC(=O)N1CCS[C@H](c2ccccc2F)CC1 the results were SSB-PriA inh -6.
`CN1CCN(c2ccc(NC(=O)c3ccc([N+](=O)[O-])o3)cc2Cl)CC1` gave Sa ugtP lethal 101*, Sa RN4220 lethal 99*, SSB-PriA inh -1, DUSP3 inh 20 and CCHFV vOTU inh 11.
Screening CN(C)S(=O)(=O)NC1CC(=O)N(c2ccc(F)cc2)C1 (centres undefined) returned SSB-PriA inh -10.
Screening O=C(Cc1ccc2c(c1)OCO2)Nc1ccc2sccc2c1 returned SSB-PriA inh -62.
`Cn1nc(CNC(=O)COc2ccc(Cl)cc2Cl)c2ccccc2c1=O` gave SSB-PriA inh 7.
For COc1cccc(CN2CC(C(=O)N3CCOCC3)CCC2=O)c1 (centres undefined) the results were Sa ugtP lethal 6, Sa RN4220 lethal 0, SSB-PriA inh -13, DUSP3 inh 53* and CCHFV vOTU inh 13.
O=C(O)CCc1csc(NC(=O)c2ccc(F)cc2)n1 was read as SSB-PriA inh 22.
COc1cc(CN2CCCCCC2)cc(Br)c1O was read as Sa ugtP lethal 2, Sa RN4220 lethal 1, SSB-PriA inh -2, DUSP3 inh 55* and CCHFV vOTU inh 4.
Screening CCOC(=O)N1CCN(/C=C(\C#N)C(=O)NCCc2ccccc2)CC1 returned SSB-PriA inh -9.
O=C(NNC(=O)c1cc2ccccc2oc1=O)c1ccc(=O)n(Cc2ccccc2)c1 was read as SSB-PriA inh -3.
`COc1ccc(-c2noc(-c3ccc(CSc4ccccc4)o3)n2)cc1` gave SSB-PriA inh -8.
Screening O=C(O)c1ccc(C[n+]2c(-c3ccccc3)csc2Nc2ccccc2)cc1 returned Sa ugtP lethal 10, Sa RN4220 lethal 5, SSB-PriA inh -6, DUSP3 inh -2 and CCHFV vOTU inh -7.
Screening Cc1cc(=O)[nH]c(NN=Cc2ccccn2)n1 returned Sa ugtP lethal 4, Sa RN4220 lethal 5 and SSB-PriA inh 83*.
Screening CC1(C)CC(NS(=O)(=O)c2cccc3ccccc23)CC(C)(C)N1 returned Sa ugtP lethal -1, Sa RN4220 lethal 0, SSB-PriA inh -7, DUSP3 inh 56* and CCHFV vOTU inh -10.
`CC(C)(C)C(=O)[C@@H](O)C(C)(C)C` gave SSB-PriA inh -12.
